Giardia kill = Small Molecules that selectively kill Giardia lamblia: qHTS; hit rate 0.15% among 340,000; Giardia lamblia trophozoite viability; activity change, % at 7.66 µM, hits read low; in the data active = activity change below about -80%; inconclusive = between about -30% and that limit;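 also: parasites exposed to compound for two days anaerobically before the ATP read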
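ATP-content bioluminescence gauges trophozoite survival. Cells (100/well) receive compound and incubate anaerobically for 48 hrs at 37 deg C; detection reagent follows for 15-30 min at room temperature.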
SW480 rerep = A quantitative high throughput screen for small molecules that induce DNA re-replication in SW480 colon adenocarcinoma cells | SW480 DNA re-replication, Hoechst DNA content imaging, 48 h | Potency, µM (highest dose often 46.1 µM), hits mostly activators | hit rate 1.8% among 340,000; also: nearly all actives have a fitted effect of over 55% in size
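SW480 cells exposed to compounds for 48 hr at 37 C, 5% CO2, then Hoechst-stained 40 min. Nuclear DNA content imaged by fluorescence scanning (405 nm excitation, 500-530 nm emission); re-replication scored as increased high-intensity nuclei.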
KB-3-1 cytotox = qHTS assay for MDR1-selective chemotherapeutics: Primary screen using the parental adenocarcinoma cell KB-3-1; KB-3-1 viability, CellTiter-Glo ATP luminescence, 72 h; Potency, µM (titrated, usually from 46.1 µM), hits mostly cytotoxic; hit rate 1.4% among 400,000; AID 1347075, 2019; also: nearly all actives have a fitted effect of over 60% in size
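Here the drug-naive KB-3-1 line serves as comparator for MDR sub-line selectivity; cells received compound titrations, 72 h at 37 °C, then CellTiter-Glo readout.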
MCF10A rerep = A quantitative high throughput screen for small molecules that induce DNA re-replication in MCF 10a normal breast cells. hit rate 2.9% among 350,000. MCF 10A DNA re-replication, Hoechst nuclear intensity, 48 h. Potency, µM (titrated, usually from 46.1 µM), hits mostly activators; also: nearly all actives have a fitted effect of over 50% in size
ASM inhibitor = Inhibitors of Secretory Acid Sphingomyelinase (S-ASM): qHTS; Sphingomyelin phosphodiesterase (Homo sapiens), P17405; placental ASM, HMU-PC fluorogenic substrate, 60 min; Potency, µM (top dose mostly 57.5 µM), hits mostly inhibitors; hit rate 0.006% among 340,000; AID 504937, 2011
Target sequence (P17405 47-631 limits assumed): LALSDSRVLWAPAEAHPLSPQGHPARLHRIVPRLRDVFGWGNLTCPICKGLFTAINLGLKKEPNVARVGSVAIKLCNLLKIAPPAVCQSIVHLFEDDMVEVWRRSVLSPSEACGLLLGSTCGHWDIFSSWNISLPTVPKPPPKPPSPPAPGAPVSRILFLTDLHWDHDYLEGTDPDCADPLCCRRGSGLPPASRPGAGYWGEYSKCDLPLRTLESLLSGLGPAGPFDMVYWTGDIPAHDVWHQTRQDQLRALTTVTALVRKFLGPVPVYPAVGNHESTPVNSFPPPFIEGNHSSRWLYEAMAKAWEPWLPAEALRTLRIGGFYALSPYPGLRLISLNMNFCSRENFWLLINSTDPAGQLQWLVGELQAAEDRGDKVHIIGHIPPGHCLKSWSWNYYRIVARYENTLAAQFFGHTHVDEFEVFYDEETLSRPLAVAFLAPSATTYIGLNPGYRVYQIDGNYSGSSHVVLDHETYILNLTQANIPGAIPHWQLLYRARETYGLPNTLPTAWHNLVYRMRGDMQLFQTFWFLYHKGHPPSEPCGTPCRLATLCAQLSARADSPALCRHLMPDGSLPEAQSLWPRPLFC
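qHTS format. ASM enzyme prepared from human placenta hydrolyses the fluorogenic substrate HMU-PC0 (9 uM final) over 60 min at 37 °C after a 10 min compound preincubation.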
KB-V1 MDR tox = qHTS assay for MDR1-selective chemotherapeutics: Primary screen using the drug-selected MDR subline cells KB-V1 | KB-V1 MDR cells viability, CellTiter-Glo, 72 h | Potency, µM (series often up to 46.1 µM), most hits filed as cytotoxic | hit rate 3.4% among 400,000; also: nearly all actives have a fitted effect of over 60% in size
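Compound-treated KB-V1 multidrug-resistant cells, 72 h, 37 degrees C; viability by CellTiter-Glo. Fitted qHTS curves give the values.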
A number is an active result; – = inactive; ? = inconclusive; · = no result shown; [ ] = dose if it differs, or a comment. Hits are enriched below; roughly 6.9% of the tested compounds scored in any of these assays. Unless noted, calls follow the shape of the dose curve; as a rule, active = well fitted curve in the direction sought with a large enough effect; inconclusive = small, poorly fitted or top-dose-only effect, or another doubt; inactive = no such curve, though single readings can be large; an effect the other way counts as inactive or inconclusive.

SMILES	Giardia kill	SW480 rerep	KB-3-1 cytotox	MCF10A rerep	ASM inhibitor	KB-V1 MDR tox
COc1cc(-c2nc3cnccn3c2NC(C)(C)CC(C)(C)C)ccc1O	–	–	–	–	–	–
O=C(Cc1csc(Nc2nc(=S)[nH]c3ccccc23)n1)N1CCN(c2cccc(C(F)(F)F)c2)CC1	–	–	13µM	?	–	23µM
COc1cccc(N2C(=O)N(CC(=O)NCc3cccc(OC)c3OC)c3ccccc3S2(=O)=O)c1	·	·	–	·	·	–
Cc1ccc(NC(=O)c2c(C)oc3ncn(C)c(=O)c23)cc1F	·	·	–	·	·	–
Cn1nnnc1SCc1csc(Nc2ccccc2)n1	–	–	–	–	–	–
O=C(Nc1ccccc1Cl)C1CCN(Cc2cnn(-c3ccccc3)c2-n2cccc2)CC1	–	–	18.4µM	?	–	23.1µM
CCCn1c2ccccc2c2cnn(CC(=O)N3CCOCC3)c(=O)c21	–	–	–	–	–	–
COc1ccc(CN(C(=O)c2ccc(OCC(C)C)cc2)C2CCS(=O)(=O)C2)cc1 (configuration not stated)	·	·	–	·	·	–
CCc1cccc(C)c1NS(=O)(=O)c1ccc2c(c1)NC(=O)C(C)C(=O)N2 (configuration not stated)	·	·	–	·	·	–
Cc1c(NC(=O)c2cccc3c(Cl)cccc23)cccc1-c1nc2ccccc2o1	·	·	–	·	·	–
CN(C)c1nc(SCCOC(=O)c2ccccc2)nc(N(C)C)n1	–	–	–	–	–	?
CC(CCc1ccccc1)NC(=O)C1CCN(S(=O)(=O)N2CCOCC2)CC1 (configuration not stated)	–	–	–	?	–	21µM
N#CC1=C(N)Oc2cc3ccccc3cc2C1c1cccs1 (configuration not stated)	–	?	10µM	?	–	–
CCCCCCCCCN(CCCCCCCCC)c1ccc(/C=C/c2ccnc3ccccc23)cc1	·	·	–	·	·	–
CCc1ccc2[nH]c(=O)c(C3C(C#N)=C(N)Oc4c3ccc3cccnc43)cc2c1 (configuration not stated)	–	?	?	?	–	2.3µM
CC(=O)Nc1cc(C(=O)N2CCc3ccccc3C2)ccc1Sc1ccc(C)cc1	–	–	–	20.6µM	–	?
O=C(NCc1cccc(OC(F)(F)F)c1)c1ccc2c(c1)S(=O)(=O)c1cc(Cl)ccc1C2=O	–	–	–	–	–	–
COc1ccc(NC(=O)c2c(N)no[n+]2[O-])cc1	–	–	?	?	–	–
CC1Cc2ccccc2C[N+]1(C)CC(=O)c1ccc(I)cc1 (configuration not stated)	·	·	–	·	·	–
CCOc1ccc(CCNC(=O)c2ccc(CS(=O)(=O)c3ccccc3C)o2)cc1OCC	·	·	–	·	·	–
Cc1noc2ncnc(Sc3c(Cl)cccc3Cl)c12	–	?	?	4.47µM	–	?
Cn1c2c(c(=O)n(C)c1=O)C(C(F)(F)F)(C(F)(F)F)N=C(c1ccc(Cl)cc1)N2	–	–	2.31µM	?	–	2.31µM
CCOc1ccc(/C=N/n2c(C3CCCCC3)n[nH]c2=S)cc1	–	–	–	10µM	–	–
CCc1nn(CC(=O)NCC(C)c2ccccc2)c(=O)c2cc3c(OC)cccc3n12 (configuration not stated)	·	·	–	·	·	–
Nc1c(N(CCC2=CCCCC2)C(=O)Cc2ccc(F)cc2)c(=O)[nH]c(=O)n1Cc1ccccc1	–	?	–	–	–	–
SMILES	Giardia kill	SW480 rerep	KB-3-1 cytotox	MCF10A rerep	ASM inhibitor	KB-V1 MDR tox
COC(=O)c1ccc(/C=N/Nc2nc(C)c(C)s2)cc1	–	?	–	23.1µM	–	–
COc1ccc(CCn2c(Br)nc3c2c(=O)[nH]c(=O)n3C)cc1	–	?	5.2µM	–	–	4.1µM
CCC(C)(C)n1nnnc1CN(Cc1ccc(Cl)cc1)Cc1ccco1	–	–	20.6µM	?	–	23.1µM
CC1=C(C(=O)Nc2ccc(CC(=O)NCc3ccc(OC(C)C)cc3)cc2)SCCO1	?	?	0.366µM	0.326µM	–	?
O=C(N/N=C/c1ccccc1O)C1CC(=O)N(c2ccc(Cl)cc2)C1 (configuration not stated)	–	5.8µM	?	?	–	–
CN1/C(=C\C(=S)NC(=O)c2ccc([N+](=O)[O-])cc2)C(C)(C)c2ccccc21	–	–	–	–	–	–
Cc1cc(C)c2c(c1)cc(C)c1nnc(SCC(=O)Nc3ccc(S(=O)(=O)N4CCCCC4)cc3)n12	–	–	–	–	–	18µM
O=C(NCc1ccc(F)cc1)C1CCN(S(=O)(=O)c2ccc3c(c2)OCCCO3)CC1	–	–	–	–	–	?
COc1ccc(COc2ccsc2C(=O)Nc2ccc(Cl)c(Cl)c2)cc1	–	–	–	18µM	–	–
CC(C)(C)c1[nH]nc2c1C(c1cccnc1)C(C#N)=C(N)O2 (configuration not stated)	–	–	–	–	–	–
CCOC(=O)c1c(C)n(C)c2ccc(OCC(O)Cn3c(C)nc4ccccc43)cc12 (configuration not stated)	–	–	–	?	–	13µM
CC(C)=CC(=O)OCC(=O)Nc1ccc(Cl)cn1	–	–	–	–	–	?
COC(=O)C1=C(C)NC(C)=C(C(=O)OC)C1C(=O)OCC(=O)c1ccc(Br)cc1	–	–	–	–	–	–
N#Cc1c(N)n(-c2ccc(N)cc2)c2nc3ccccc3nc12	–	–	–	–	–	–
Cc1ccnc(NCc2cc(Cl)cc(Cl)c2O)c1	·	·	–	·	·	–
Cc1ccc(-n2nc(C)cc2Nc2ncc(Cl)cc2Cl)cc1	–	?	–	?	–	21µM
O=[N+]([O-])c1ccc2nc(NN=Cc3ccc(O)cc3)sc2c1	–	20.6µM	–	9.2µM	–	?
COc1ccc(C(C)(C)C)cc1NC(=O)c1cc(S(=O)(=O)N(C)C)ccc1N1CCCC1	–	–	–	–	–	23.1µM
COc1ccc(/C=c2\s/c(=C\C(=O)C(C)(C)C)[nH]c2=O)cc1O	–	–	–	?	–	–
COc1ccc(-c2c(C#N)c(N)nc(Sc3ccc(Cl)cc3)c2C#N)cc1	–	?	–	?	–	–
Cc1cc(OC(C)C(=O)NCCCN2CCOCC2)c2c(C)c(C)c(=O)oc2c1 (configuration not stated)	–	–	–	–	–	–

Compound activity from PubChem BioAssay.
